Test results as given in PubChem BioAssay (EPA / NIEHS).
Activity calls are given as the source filed them. How the source made its calls: active means hit-call score of the fitted dose curve at least 0.9, where 1 is the maximum; inactive means score below 0.9.

Assay: ATG_DR4_LXR_CIS: Attagene CIS-FACTORIAL HepG2 Assay for human Liver X Receptor (LXR), DR4 submotif (AID 2282929)
Settings: HepG2 Attagene DR4 cis-reporter, mRNA transcription; actives raise or lower the signal
Method: ATG_CIS is a cell-based, multiplexed-readout assay that uses HepG2, a human liver cell line, with measurements taken at 24 hours after chemical dosing in a 24-well plate.ATG_DR4_LXR_CIS is one of 52 assay component(s) measured or calculated from the ATG_CIS assay. It is designed to make measurements of mRNA induction, a form of inducible reporter, as detected with fluorescence intensity signals by Reverse transcription polymerase chain reaction (RT-PCR) and Capillary electrophoresis technology.Data from the assay component ATG_DR4_LXR_CIS was analyzed into 1 assay endpoint. This assay endpoint, ATG_DR4_LXR_CIS, was analyzed with bidirectional fitting relative to DMSO as the negative control and baseline of activity. Using a type of inducible reporter, measures of mRNA for gain or loss-of-signal activity can be used to understand the reporter gene at the transcription factor-level as they relate to the gene NR1H2 and NR1H3. Furthermore, this assay endpoint can be referred to as a primary readout, because this assay has produced multiple assay endpoints where this one serves a reporter gene function. To generalize the intended target to other relatable targets, this assay endpoint is annotated to the nuclear receptor intended target family, where the subfamily is non-steroidal.
Human liver HepG2 cells are transiently transfected with multiple reporter transcription units (MRTUs) in 6-well plates using FuGene 6 reagent (Roche; 3 ml FuGene/1 mg DNA). The MRTU constructs are regulated by a cis-regulating element (promoter). […] A major difference between the CIS and TRANS system is that in CIS activities of endogenous TFs are measured, whereas the TRANS assay evaluates changes in activities of exogenous, chimeric NR-Gal4 proteins. […] At the end of 24 hour incubation, total RNA was isolated using TriZol reagent (Invitrogen). The isolated RNA is then reverse-transcribed using oligo(dT) primer and Mo-MLV reverse transcriptase (Invitrogen) with DNAse I (Ambion) treatment for 30 min. The one-tenth of the produced cDNA was amplified by PCR using Taq DNA polymerase (Invitrogen) and two reporter sequence-specific primers. The PCR products were fluorescently labeled by primer extension with 6-arboxyfluorescein (6-FAM) 5'-labeled reporter sequence-specific primer (2 min at 95 C, 20 s at 68 C and 10 min at 72 C) and these products were digested with 5U of HpaI (New England Biolabs) for 2h at 37 C. The fragments were purified using Qiaquick PCR columns (Qiagen), analyzed on an ABI 3130xL genetic analyzer (Applied Biosystems) with peak positions identified by using a set of X-rhodamine (ROX)-labeled MapMarker1000 molecular weight standards (BioVentures). The raw capillary electrophoresis data was processed using Attagraph software (Attagene).

**Q.** For N#CCCC(Br)(C#N)CBr (stereo not given), which outcome is on record?
**A.** Its outcome is “inactive”.

**Q.** Which outcome does the source give for N#Cc1ccc(Cl)cc1 here?
**A.** Its outcome is “inactive”.

**Q.** Which outcome does the source give for O=[N+]([O-])c1cc([As](=O)(O)O)ccc1O here?
**A.** The outcome was “inactive”.

**Q.** With OCC(c1ccc(Cl)cc1)c1ccc(Cl)cc1 as the compound, how does the AC50 read?
**A.** Its AC50 is 50.2 µM (active).

**Q.** For Clc1cccc(Cl)c1Cl, which outcome is on record?
**A.** The outcome was “inactive”.

**Q.** With CCN(CC)C(=O)C(Cl)=C(C)OP(=O)(OC)OC as the compound, how does the outcome read?
**A.** The outcome was “inactive”.

**Q.** Which outcome does the source give for OCCCCO here?
**A.** The outcome was “inactive”.

**Q.** For CCCCOC(=O)COC(=O)c1ccccc1C(=O)OCCCC, which outcome is on record?
**A.** The outcome was “inactive”.

**Q.** With CC(C)(C)c1cc([N+](=O)[O-])cc(C(C)(C)C)c1O as the compound, how does the outcome read?
**A.** The outcome was “inactive”.

**Q.** Which outcome does the source give for CC(O)(CS(=O)(=O)c1ccc(F)cc1)C(=O)Nc1ccc(C#N)c(C(F)(F)F)c1 (stereo not given) here?
**A.** The outcome was “inactive”.

**Q.** Which outcome does the source give for Cc1cc(-c2cc(C)c(N)c(C)c2)cc(C)c1N here?
**A.** Its outcome is “inactive”.

**Q.** Which outcome does the source give for CC(=O)C(F)(F)C(F)(F)F here?
**A.** Its outcome is “inactive”.

**Q.** Which outcome does the source give for CS(=O)(=O)c1ccc(C(=O)C2C(=O)CCCC2=O)c(Cl)c1COCC(F)(F)F here?
**A.** The outcome was “inactive”.

**Q.** Which AC50 does the source give for Cc1ccc(OP(=O)(Oc2ccc(C)cc2C)Oc2ccc(C)cc2C)c(C)c1 here?
**A.** Its AC50 is 11.3 µM (active).

**Q.** For O=C(CCl)Nc1ccccc1, which AC50 is on record?
**A.** The AC50 was 76 µM (active).

**Q.** Which AC50 does the source give for CCCCCCCCCCCCCCC(Br)C(=O)O (stereo not given) here?
**A.** The AC50 was 27.4 µM (active).

**Q.** With O=C(NC(=O)c1c(F)cccc1F)Nc1cc(Cl)c(OC(F)(F)C(F)C(F)(F)F)cc1Cl (stereo not given) as the compound, how does the outcome read?
**A.** Its outcome is “inactive”.

**Q.** For OC(c1ccc(Cl)cc1)(c1ccc(Cl)cc1)c1cccnc1, which AC50 is on record?
**A.** The AC50 was 11.1 µM (active).

**Q.** Which AC50 does the source give for CCCCCCCCCCCCBr here?
**A.** Its AC50 is 48.2 µM (active).

**Q.** For CCOP(=S)(OCC)OP(=S)(OCC)OCC, which AC50 is on record?
**A.** The AC50 was 29.5 µM (active).

**Q.** For CCOP(=S)(OCC)Oc1ccc(Cl)cc1Cl, which outcome is on record?
**A.** The outcome was “inactive”.

**Q.** Which outcome does the source give for Clc1cnc(Oc2ccc(Oc3ncc(Cl)cc3Cl)cc2)c(Cl)c1 here?
**A.** Its outcome is “inactive”.

**Q.** With CC1(C)COP(Oc2ccccc2)OC1 as the compound, how does the outcome read?
**A.** Its outcome is “inactive”.

**Q.** For Cc1ccc(CCl)cc1, which outcome is on record?
**A.** Its outcome is “inactive”.

**Q.** For Brc1ccc(Oc2c(Br)cc(Br)cc2Br)c(Br)c1, which outcome is on record?
**A.** The outcome was “inactive”.

**Q.** Which outcome does the source give for CCC(C)(C#N)N=NC(C)(C#N)CC (stereo not given) here?
**A.** The outcome was “inactive”.

**Q.** For CC(=Cc1ccccc1)[N+](=O)[O-], which AC50 is on record?
**A.** The AC50 was 5.88 µM (active).

**Q.** Which outcome does the source give for N#Cc1cccnc1 here?
**A.** Its outcome is “inactive”.

**Q.** With Nc1nc(N)nc(Cl)n1 as the compound, how does the outcome read?
**A.** Its outcome is “inactive”.

**Q.** With CCN(N=O)C(N)=O as the compound, how does the outcome read?
**A.** Its outcome is “inactive”.

**Q.** For Cc1cccc(N=Nc2ccc(N(C)C)cc2)c1, which outcome is on record?
**A.** The outcome was “inactive”.

**Q.** Which outcome does the source give for CCNc1nc(NCC)nc(SC)n1 here?
**A.** Its outcome is “inactive”.

**Q.** For Fc1cccc(Cl)c1CCl, which outcome is on record?
**A.** The outcome was “inactive”.

**Q.** Which outcome does the source give for CCCCN(CCCC)C(=S)[S-].CCCCN(CCCC)C(=S)[S-].[Ni+2] here?
**A.** Its outcome is “inactive”.

**Q.** Which outcome does the source give for Nc1ccc(-c2ccccc2)cc1 here?
**A.** Its outcome is “inactive”.

**Q.** With CCCCCCCCCCCCc1cccc(S(=O)(=O)O)c1 as the compound, how does the AC50 read?
**A.** The AC50 was 30 µM (active).

**Q.** With CC(C)(c1ccc(O)c(-c2ccccc2)c1)c1ccc(O)c(-c2ccccc2)c1 as the compound, how does the AC50 read?
**A.** The AC50 was 4.85 µM (active).

**Q.** With CN(C)C(=S)S as the compound, how does the AC50 read?
**A.** The AC50 was 25.5 µM (active).

**Q.** Which outcome does the source give for CN(C1CCCCC1)C1CCCCC1 here?
**A.** The outcome was “inactive”.

**Q.** For O=S(=O)(c1ccc(Cl)cc1)c1cc(Cl)c(Cl)cc1Cl, which AC50 is on record?
**A.** The AC50 was 40.9 µM (active).
